Test results reported in PubChem BioAssay AID977624 (Broad Institute, 2014).
Fewer than 10 of roughly 1,800 compounds were called active. About 44% were inconclusive and are not listed.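 The calls were made as follows: active = compound lowering the normal-ribosome reporter at least twice as much as the humanized-ribosome reporter, growth loss under a set limit; inconclusive = no clear call, values can overlap the other calls; inactive = the rest.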 A selection follows.

test: wild-type E. coli growth inhibition versus h34 humanized strain – h34 mutant RFP, wild-type GFP, cherry-pick, dose response (AID 977624); settings: fluorescence, 24 h; series mostly up to 50 µM

outcome, inactive:
O=C1CN(C(=O)c2ccc(Cl)c(S(=O)(=O)N3CCc4ccccc43)c2)c2ccccc2N1
COc1ccccc1C1CCN(C(=O)c2ccco2)CC1
Cc1ccccc1SCC(=O)OCC(=O)Nc1sccc1C(N)=O
COc1ccc(-c2csc3ncn(-c4ccc(C)cc4)c(=O)c23)cc1OC
O=C(COC(=O)C12CC3CC(CC(O)(C3)C1)C2)NCCc1ccc(Cl)cc1
CCCc1c(C(=O)Nc2ccc(OC)cc2)cnn1-c1ccccc1
C=CCn1c(SCC(=O)Nc2ccc3c(c2)OCCO3)nnc1-c1ccco1
C[C@@H]1CCCCO[C@H](CN(C)C(=O)CCCN(C)C)[C@@H](C)CN([C@@H](C)CO)C(=O)c2cc(NC(=O)Nc3cccc4ccccc34)ccc2O1
CCn1nc(Cc2cccc3ccccc23)c(C#N)c1N
O=S(=O)(NCC1CCCO1)c1ccc(-c2ccc(Cl)cc2)cc1 (stereo not drawn)
Cc1ccccc1COc1ccc(-c2nn[nH]n2)cc1
CCc1ccc2[nH]c(C(=O)Nc3ccc4c(c3)OCO4)cc2c1
COc1ccc(Cl)cc1NC(=O)C1Cc2ccccc2CN1S(C)(=O)=O (stereo not drawn)
CC(C)(C)c1ccc(-c2noc(CCC(=O)NCc3ccco3)n2)cc1
CN(Cc1nnc(-c2ccc(F)cc2)o1)c1ccccc1
Cc1ccc(Cn2cnc3ccccc32)cc1
O=C(CSc1ccc(-c2cccnc2)nn1)N1CCCc2ccccc21
O=C1c2ccccc2C(c2nnnn2C2CCCCC2)N1CCc1ccc(O)cc1 (stereo not drawn)
CCOC(=O)C1CCCN(Cc2c(Cl)cccc2Cl)C1 (stereo not drawn)
CCOc1ccc2nc(SCC(=O)Nc3nonc3C)[nH]c2c1
CCCCCc1nnc(NC(=O)C2COc3ccccc3O2)s1 (stereo not drawn)
O=C(Cc1cccc(NC(=O)C2CCCN(C(=O)CCc3ccccc3)C2)c1)Nc1cccc(C(=O)N2CCCCC2)c1 (stereo not drawn)
CCN(CC)CCn1c(SCC(=O)Nc2cccc(OC)c2)nc2c(sc3ccccc32)c1=O
COc1ccccc1CCNC(=O)c1cccc(NC(=O)CC2SC(N3CCCCC3)=NC2=O)c1 (stereo not drawn)
Cc1cc(C(=O)COC(=O)CNC(=O)c2ccccc2)c(C)n1CC1CCCO1 (stereo not drawn)
COc1ccc(NC(=O)c2cccc(Oc3ccc([N+](=O)[O-])cc3Cl)c2)cc1
Cc1ccc(S(=O)(=O)Nc2ccc3c(c2)C(=O)N([C@@H](C)CO)C[C@@H](C)[C@H](CN(C)C(=O)c2ccccc2)OCCCC[C@@H](C)O3)cc1
CCOc1ccc(CN(C)C(=O)c2ccc(NS(=O)(=O)c3ccc4[nH]c(=O)[nH]c4c3)cc2)cc1
CCc1nc2ccccc2n1CCc1ccccc1
CCc1cc(C(=O)N2CCCC(C(=O)c3cccc4ccccc34)C2)n(C)n1 (stereo not drawn)
C=C(C)Cn1c(=O)c2c(nc3n2CCCN3Cc2ccccc2)n(C)c1=O
O=C(O)CCN(Cc1ccccc1)S(=O)(=O)c1ccccc1Cl
NC(=O)CSc1nc2cc([N+](=O)[O-])ccc2n1-c1cccc(C(F)(F)F)c1
CCC(C(=O)NCCc1ccc(C)cc1)n1nc(C)c2c(C)n(-c3ccccc3)nc2c1=O (stereo not drawn)
CCOc1ccccc1OCCCC(=O)N1CCN(S(=O)(=O)c2cc(F)ccc2F)CC1
CN(Cc1ccc(F)cc1)C(=O)CN1CCN(S(=O)(=O)c2ccc3c(c2)OCCCO3)CC1
Cc1cccc(-c2nsc(SCC(=O)NCC3CCCO3)n2)c1 (stereo not drawn)
Cc1cc(C)n2nc(C(=O)Nc3cccc(S(=O)(=O)N(C)c4ccccc4)c3)nc2n1
CC(=O)c1ccc(N2CCN(C(=O)C3CCN(S(=O)(=O)c4ccc5c(c4)CC(C)N5C(C)=O)CC3)CC2)cc1 (stereo not drawn)
Cc1cc(C)c(NC(=O)C(C)c2cccc(C(=O)c3ccccc3)c2)c(C)c1 (stereo not drawn)
COCC#Cc1ccc2c(c1)O[C@H](CN(C)C(=O)c1ccccc1)[C@@H](C)CN([C@H](C)CO)S2(=O)=O
C=CCn1c(SCc2n[nH]c(=S)n2-c2ccccc2)nnc1-c1ccccc1
CC(=O)c1ccccc1OCCOCCOCCOc1ccccc1C(C)=O
Brc1ccccc1CN1CCC(Cc2ccccc2)CC1
CCn1cc(CCC(=O)NCCc2ccccc2)c2ccccc21
COc1ccccc1N(C)S(=O)(=O)c1ccc(Cl)c(C(=O)NC2=NCCS2)c1
O=C(COC(=O)CNC(=O)c1ccc(F)cc1)Nc1cccc(S(=O)(=O)N2CCCC2)c1
COC(=O)c1ccc2nc(-c3cccc(Br)c3)c(Cc3ccsc3)n2c1
COc1cccc(C(=O)C2CCCN(C/C=C/c3ccccc3OC)C2)c1 (stereo not drawn)
O=C(NCc1ccccc1)c1cc(S(=O)(=O)N2CCCCC2)ccc1N1CCOCC1
CC(=O)c1c(N2CCOCC2)nc2ccc(Cl)cc2c1-c1ccccc1
O=C(NCc1nnnn1-c1ccc(Cl)cc1)c1ccc([N+](=O)[O-])o1
O=C(CCC(=O)N1CCN(c2ccc(F)cc2)CC1)N1CCN(c2ccc(F)cc2)CC1
COc1cccc(-c2ccc(SCc3ccccn3)nn2)c1
CCC(C(=O)NC1CCCC1)n1c(-c2ccnc3ccccc23)nc2ccccc21 (stereo not drawn)
C=CCNC(=O)c1ccccc1CCc1ccccc1
C=CCN(CC(O)c1cccc([N+](=O)[O-])c1)C(C)CCc1ccccc1 (stereo not drawn)
CO[C@@H]1CN(C)C(=O)c2cc(NC(=O)C3CCCC3)ccc2OC[C@@H](C)N(C(=O)Nc2ccc(C(F)(F)F)cc2)C[C@H]1C
COc1ccc(OC)c(CN2CCCC(C(=O)c3ccccc3SC)C2)c1 (stereo not drawn)
CCN1CCN(c2c(Cl)cccc2NC(=O)c2ccc([N+](=O)[O-])o2)CC1
CCN(C(=O)CSc1cc(C)c2ccc(OC)cc2n1)C1CCS(=O)(=O)C1 (stereo not drawn)
Cc1noc(NS(=O)(=O)c2ccc(NC(=O)c3cc(-c4ccccc4Cl)nc4ccccc34)cc2)c1C
O=C(COC(=O)C1CC1)Nc1nc(-c2ccc(F)c(F)c2)cs1
